# According to PubChem BioAssay (NCATS):
# Inconclusive results are not listed. Where a call stands in place of a potency, no number is given. The source holds several records for some structures; these can differ, active in one and inactive in another. Calls of active or inactive are those of the source. Unless noted, calls come from the whole dose curve; as a rule, active = well fitted curve in the direction sought with a large enough effect; inconclusive = small, poorly fitted or top-dose-only effect, or another doubt; inactive = no such curve, though single readings can be large; an effect the other way counts as inactive or inconclusive.
# Columns and labels:
# [1] = tested on: Zika virus NS2B-NS3 protease (linked construct); test: Primary screen NINDS Rhodamine qHTS for Zika virus inhibitors (AID 1347160); note: nearly all actives have a fitted effect of over 55% in size; note: potency is the fitted concentration of half-maximal effect
# Method in brief: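 Rhodamine110-peptide cleavage (1.5 µM substrate) by 25 nM linked NS2B-NS3 enzyme at pH 8.0 (Tris, Tween 20), after 15 min RT preincubation with compounds; 15-min fluorescence change normalized to controls and Hill-fitted.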
# [2] = biological target: Calcium and integrin-binding protein 1 (Homo sapiens) (UniProt Q99828); test: Primary qHTS for Identification of Calcium Integrin Binding Protein 1 (CIB1) Competitor (AID 1508620);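 note: GST tagged CIB1 binding a fluorescein labelled alphaIIb integrin peptide tracer; top concentration of the series differs between compounds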
# Sequence of Calcium and integrin-binding protein 1 (Homo sapiens) (Q99828 whole entry, looked up): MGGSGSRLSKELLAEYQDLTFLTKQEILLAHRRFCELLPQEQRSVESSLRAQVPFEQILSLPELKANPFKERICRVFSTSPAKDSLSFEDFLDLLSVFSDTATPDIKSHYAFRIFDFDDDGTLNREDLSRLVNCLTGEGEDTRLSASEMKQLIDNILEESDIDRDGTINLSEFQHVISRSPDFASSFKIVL
# Method in brief: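 Fluorescence polarization competition: GST-tagged CIB1 (1 uM final) preincubated with compound 15 min at room temperature, then FITC-labelled alphaIIb peptide (100 nM final) added. After 15 min at room temperature, polarization read at Ex 480/Em 540.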
# [3] = Primary qHTS for inhibitors of nuclear receptor binding SET domain protein 2 (NSD2) in an isogenic RCH-ACV NSD2 p.E1099K mutant (9B) (AID 1645876); note: nearly all actives have a fitted effect of over 70% in size; note: potency is the fitted concentration of half-maximal effect
# [4] = biological target: Phospholipid hydroperoxide glutathione peroxidase GPX4 (Homo sapiens) (UniProt P36969); test: Primary qHTS Assay for Inhibitors of Recombinant Selenoprotein Glutathione Peroxidase 4 (GPX4) (AID 1845192); details: outcome: dose series up to 50 µM unless noted; note: nearly all actives have a fitted effect of over 65% in size
# Sequence of Phospholipid hydroperoxide glutathione peroxidase GPX4 (Homo sapiens) (P36969 whole entry, looked up): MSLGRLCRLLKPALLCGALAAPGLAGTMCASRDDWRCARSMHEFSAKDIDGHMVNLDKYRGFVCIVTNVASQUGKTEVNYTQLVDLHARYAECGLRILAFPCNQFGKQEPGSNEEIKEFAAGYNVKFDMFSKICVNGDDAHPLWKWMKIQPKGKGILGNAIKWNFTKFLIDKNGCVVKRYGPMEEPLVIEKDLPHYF
# Method in brief: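 Steps: GPX4 plus compound, 30 min RT; add GR/GSH/NADPH master mix; start with cumene hydroperoxide; read 340/450 nm fluorescence at 0 and 15 min. Finals were 200 nM GPX4, 1 mM GSH, 0.5 mM CHP, 0.5 mM NADPH, 100 nM GR.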
# [5] = biological target: Luciferin 4-monooxygenase (Photinus pyralis) (UniProt P08659); test: Primary firefly luciferase (FLuc) qHTS assay for identification of artifact compounds. (AID 1845220); note: nearly all actives have a fitted effect of over 60% in size; note: potency is the fitted concentration of half-maximal effect
# Method in brief: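 Enzymatic FLuc inhibition assay: compounds pre-exposed to luciferin/ATP (10 uM each) for 15 min, then purified P. pyralis enzyme at 10 nM added. Read-out: luminescence at 5 min.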
# [6] = tested on: Nanoluciferase (engineered Oplophorus gracilirostris luciferase); test: Primary Nanoluciferase (NLuc) qHTS assay for identification of artifact compounds. (AID 1845222);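 note: NLuc secreted into diluted conditioned medium of S16 cells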
# Method in brief: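 S16 cell supernatant NLuc, 1:55; cpds qHTS; 15 min RT dark; Nano-Glo substrate 1:100, 5 min; luminescence; Hill fit of % inhibition.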
# [7] = Primary redox qHTS assay for identification of artifact compounds. (AID 1845223)
# Method in brief: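 Redox-cycling detection via DTT (250 uM final) oxidation coupled to Amplex Red (25 uM)/HRP (250 mU/mL) in HBSS. 15 min preincubation plus 30 min after DTT, room temperature. Ex/Em 525/598 nm; 4-parameter Hill fit against DMSO and 10 uM DA3003.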
# [8] = tested on: C33A; test: Primary qHTS to identify gynecologic anti-cancer compounds using libraries of approved drugs and bioactive compounds (AID 1345084); details: Gynecologic cancer cell panel viability, ATPlite luminescence, 48 h; series mostly up to 57.5 µM; note: nearly all actives have a fitted effect of over 55% in size
# Method in brief: (§1)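 Cells, 1,000 per well, plated 16 h, then exposed 48 h at 37 C to compounds. Viability by ATPlite luminescence after 15 min at room temperature.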
# [9] = tested on: CASKI; test: as above; details: Gynecologic cancer cell panel viability, ATPlite luminescence, 48 h; series mostly up to 57.5 µM
# Method in brief: as §1
# [10] = tested on: HeLa; test: as above; details: Gynecologic cancer cell panel viability, ATPlite luminescence, 48 h; series mostly up to 57.5 µM
# Method in brief: as §1
# [11] = tested on: Hek293T; test: as above; details: Gynecologic cancer cell panel viability, ATPlite luminescence, 48 h, control line for the selectivity index; series mostly up to 57.5 µM
# Method in brief: as §1
# [12] = tested on: OV90; test: as above; details: Gynecologic cancer cell panel viability, ATPlite luminescence, 48 h; series mostly up to 57.5 µM
# Method in brief: as §1
# [13] = tested on: Tov-21-G; test: as above; details: Gynecologic cancer cell panel viability, ATPlite luminescence, 48 h; series mostly up to 57.5 µM
# Method in brief: as §1
# [14] = tested on: Tov112D; test: as above; details: Gynecologic cancer cell panel viability, ATPlite luminescence, 48 h; series mostly up to 57.5 µM
# Method in brief: as §1
# [15] = biological target: Glutathione peroxidase 1 (Homo sapiens) (UniProt P07203); test: Primary qHTS Assay for Inhibitors of Recombinant Selenoprotein Glutathione Peroxidase 1 (GPX1) (AID 1845191); note: nearly all actives have a fitted effect of over 65% in size
# Sequence of Glutathione peroxidase 1 (Homo sapiens) (P07203 whole entry, looked up): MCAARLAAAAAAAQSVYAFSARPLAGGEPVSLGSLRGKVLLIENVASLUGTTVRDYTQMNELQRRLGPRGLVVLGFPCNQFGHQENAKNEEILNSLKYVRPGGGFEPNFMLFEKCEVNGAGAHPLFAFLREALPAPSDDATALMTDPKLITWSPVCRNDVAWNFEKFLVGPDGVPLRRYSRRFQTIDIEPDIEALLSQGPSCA
# Method in brief: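 GR-coupled readout: NADPH consumption tracked by fluorescence, ex 340/em 450 nm, at t=0 and after 15 min at RT. Final mix 10 nM GPX1, 1 mM GSH, 0.5 mM CHP, 0.5 mM NADPH, 100 nM GR, 0.01% BSA, following 30 min enzyme–compound preincubation.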
# [16] = Primary fluorescence-based thiol-reactive (MSTI) qHTS assay for identification of artifact compounds. (AID 1845221); note: nearly all actives have a fitted effect of over 65% in size; note: potency is the fitted concentration of half-maximal effect
# Method in brief: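 MSTI probe at 4 uM final in 2% DMSO/PBS pH 7.4; compounds, 1 h at room temperature in dark. Fluorescence Ex/Em 525/598 nm, normalised to Acetyl-MSTI and MSTI, fitted to 4-parameter Hill.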
# [17] = qHTS drug screen for cell cycle checkpoint inhibitors in PARPi-resistant BRCA-mutant ovarian cancer cell lines. (AID 1963452; calls by dose curve); details: PEO1/OlaR viability, CellTiter-Glo luminescence, 96 h, stronger effect = lower value
# Method in brief: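 PEO1, PEO4 and PEO1/OlaR ovarian cancer cells, 600 per well, exposed 96 h at 37C to a dilution series. Viability read by CellTiter-Glo luminescence, normalized to DMSO and empty wells; activity summarized as Z-AUC.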
# [18] = tested on: JEG-3; test: Primary qHTS to identify gynecologic anti-cancer compounds using libraries of approved drugs and bioactive compounds (AID 1345084); details: Gynecologic cancer cell panel viability, ATPlite luminescence, 48 h; series mostly up to 57.5 µM; note: nearly all actives have a fitted effect of over 55% in size
# Method in brief: as §1
# [19] = Primary qHTS for inhibitors of nuclear receptor binding SET domain protein 2 (NSD2) in an RCH-ACV wild type WT cells (2C) (AID 1645877); note: potency is the fitted concentration of half-maximal effect; nearly all actives have a fitted effect of over 70% in size
# [20] = tested on: Es-2; test: Primary qHTS to identify gynecologic anti-cancer compounds using libraries of approved drugs and bioactive compounds (AID 1345084); details: Gynecologic cancer cell panel viability, ATPlite luminescence, 48 h; series mostly up to 57.5 µM; note: nearly all actives have a fitted effect of over 55% in size
# Method in brief: as §1
# [21] = measured here: PEO1 parental Z-AUC
smiles,measurement,setting,value
OCC(Cc1ccccc1)Nc1nc(Oc2ccc3c(c2)CCC3)nc2c1ncn2Cc1ccc(-c2ccccc2)cc1 (configuration not stated),Potency,[1],inactive
same,outcome,[2],inactive
same,Potency,[3],16.3 µM (active)
same,Potency,[4],inactive
same,Potency,[5],inactive
same,Potency,[6],inactive
same,Potency,[7],inactive
same,Potency,[8],inactive
same,Potency,[9],inactive
same,Potency,[10],inactive
same,Potency,[11],inactive
same,Potency,[12],inactive
same,Potency,[13],inactive
same,Potency,[14],inactive
O=C(NNc1ccccc1)c1ccncc1,Potency,[1],inactive
same,outcome,[2],inactive
same,Potency,[3],inactive
same,Potency,[15],inactive
same,Potency,[4],inactive
same,Potency,[5],inactive
same,Potency,[16],inactive
same,Potency,[6],inactive
same,Potency,[7],inactive
same,Z-AUC,[17],1.21 (inactive)
same,Z-AUC,[17]; [21],0.257
same,Z-AUC,[17]; measured here: PEO4 Z-AUC,0.154
same,Potency,[8],inactive
same,Potency,[9],inactive
same,Potency,[10],inactive
same,Potency,[18],inactive
same,Potency,[12],inactive
same,Potency,[13],inactive
COc1ccccc1NC(=O)Nc1ccc2ccccc2c1,Potency,[1],inactive
same,outcome,[2],inactive
same,Potency,[3],25.8 µM (active)
same,Potency,[19],2.9 µM (active)
same,Potency,[15],inactive
same,Potency,[4],inactive
same,Potency,[5],8.49 µM (active)
same,Potency,[16],inactive
same,Potency,[6],inactive
same,Potency,[7],inactive
same,Potency,[8],inactive
same,Potency,[20],inactive
same,Potency,[10],inactive
same,Potency,[11],inactive
same,Potency,[18],inactive
same,Potency,[14],inactive
CC1CCN(C(c2ccc(F)cc2)c2ccc(C(C)C(=O)O)cc2-c2ccc(C(F)(F)F)cc2)CC1 (configuration not stated),Potency,[1],3.16 µM (active)
same,outcome,[2],inactive
same,Potency,[3],14.5 µM (active)
same,Potency,[19],11.5 µM (active)
same,Potency,[15],inactive
same,Potency,[4],inactive
same,Potency,[5],inactive
same,Potency,[16],inactive
same,Potency,[6],inactive
same,Potency,[7],inactive
same,Potency,[8],inactive
same,Potency,[9],inactive
same,Potency,[20],inactive
same,Potency,[18],inactive
same,Potency,[12],inactive
same,Potency,[13],inactive
same,Potency,[14],inactive
C=C1C(=O)O[C@@H]2CC(C)=C([C@@H](C)CCCO)[C@@H](OC(=O)C(C)C)[C@H]12,Potency,[1],inactive
same,outcome,[2],inactive
same,Potency,[3],14.2 µM (active)
same,Potency,[19],14.2 µM (active)
same,Potency,[15],inactive
same,Potency,[4],inactive
same,Potency,[5],inactive
same,Potency,[16],14.7 µM (active)
same,Potency,[6],inactive
same,Potency,[8],inactive
same,Potency,[20],inactive
same,Potency,[10],inactive
same,Potency,[18],inactive
same,Potency,[12],inactive
COc1ccc(CNC(=O)Nc2ncc([N+](=O)[O-])s2)cc1,Potency,[1],inactive
same,outcome,[2],inactive
same,Potency,[3],18.6 µM (active)
same,Potency,[19],18.6 µM (active)
same,Potency,[15],inactive
same,Potency,[4],inactive
same,Potency,[16],2.67 µM (active)
same,Potency,[6],inactive
same,Potency,[7],inactive
same,Z-AUC,[17],-1.06 (inactive)
same,Z-AUC,[17]; [21],-0.517
same,Z-AUC,[17]; measured here: PEO4 Z-AUC,-0.518
same,Potency,[9],inactive
same,Potency,[18],inactive
same,Potency,[13],inactive
same,Potency,[14],inactive
Nc1ncnc2c1ncn2[C@@H]1O[C@H](CO)C[C@H]1O,Potency,[1],inactive
same,outcome,[2],inactive
same,Potency,[3],10.3 µM (active) and inactive
same,Potency,[19],5.78 µM (active)
same,Potency,[15],inactive
same,Potency,[4],inactive
same,Potency,[5],inactive
same,Potency,[6],inactive
same,Potency,[7],inactive
same,Z-AUC,[17],1.48 (inactive)
same,Z-AUC,[17]; [21],0.932
same,Z-AUC,[17]; measured here: PEO4 Z-AUC,0.673
same,Potency,[8],inactive
same,Potency,[9],inactive
same,Potency,[18],inactive
same,Potency,[12],inactive
same,Potency,[14],inactive
